# High-throughput results from PubChem BioAssay.
# Sampled rows, rich in hits. Any-hit rate of the full collection: about 2.8%.
# KDM5B inhibitor – inhibitors of human KDM5B histone demethylase | Potency, µM (titrated, usually from 57.7 µM), hits mostly inhibitors | hit rate 2.6% among 220,000 | KDM5B demethylase, FDH-coupled NADH fluorescence (FDH is formaldehyde dehydrogenase); also: potency is read from the fitted curve at half-maximal effect; 0% is about no effect; nearly all actives have a fitted effect of over 70% in size
#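 Inhibition is measured as reduced NADH fluorescence generation from FDH coupling to formaldehyde release. Truncated KDM5BΔAP at 200 nM final acts on H3K4me3 peptide (12.5 µM in substrate mix) in pH 7.5 HEPES buffer with Tween-20, 30 min, room temperature.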
# IP6K1 inh – IP6K1 kinase inhibition; Q92551; IP6K1 kinase, ADP-Glo luminescence, 2 h; hits give low values; activity change, % (series mostly up to about 58 µM); hit rate 0.81% among 140,000; AID 1645851; in the data active = activity change below about -25%; also: % is scaled to controls: 0 for no effect and ±100 for the full control effect
# Target sequence (Q92551 whole entry, looked up): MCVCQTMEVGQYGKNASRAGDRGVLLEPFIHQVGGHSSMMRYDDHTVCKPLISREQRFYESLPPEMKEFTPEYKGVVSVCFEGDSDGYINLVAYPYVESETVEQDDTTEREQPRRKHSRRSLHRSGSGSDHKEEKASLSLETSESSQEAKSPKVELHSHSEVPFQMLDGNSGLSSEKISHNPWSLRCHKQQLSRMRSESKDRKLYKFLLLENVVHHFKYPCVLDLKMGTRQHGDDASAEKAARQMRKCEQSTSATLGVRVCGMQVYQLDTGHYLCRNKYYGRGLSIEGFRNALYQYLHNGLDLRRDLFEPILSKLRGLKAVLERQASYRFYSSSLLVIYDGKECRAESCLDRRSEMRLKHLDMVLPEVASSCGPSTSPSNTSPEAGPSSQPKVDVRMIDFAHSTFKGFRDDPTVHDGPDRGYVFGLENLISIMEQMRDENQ
#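 ADP-Glo luminescence measures ADP made by human IP6K1 during a 2 h RT reaction with ATP/IP6 (mix at 1.3 mM/130 uM); top library doses 57.5 and 19.1 uM final.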
# SNCA viab count – counter-screen for SNCA expression inhibitors: cell viability | HEK-293-SNCA-luc viability, GF-AFC fluorescence, 24 h | Potency, µM (top dose mostly 57.1 µM), for inactives: at the top dose activity change, negative = cytotoxicity, most hits filed as cytotoxic | hit rate 0.12% among 150,000 | AID 1671193;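 also: potency is read from the fitted curve at half-maximal effect; 0% = DMSO-treated cells and -100% = medium-only wells without cells; nearly all actives have a fitted effect of over 30% in size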
#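 Cytotoxicity counterscreen: after 24 h compound treatment of genome-edited SNCA-luciferase HEK-293 cells, live-cell protease substrate GF-AFC read by fluorescence after 30 min; activity scaled between DMSO (0%) and medium-only (-100%), curves Hill-fitted.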
# SNCA expr inhib – reduces expression of the alpha-synuclein gene | HEK-293 SNCA-luciferase knock-in, luminescence, 24 h | Potency, µM (doses to about 57.2 µM), inactives show at the highest dose activity change, negative = inhibition, hits mostly inhibitors | hit rate 0.17% among 140,000;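 also: potency is read from the fitted curve at half-maximal effect; plate controls were DMSO cells for no effect and cell-free wells for full effect; nearly all actives have a fitted effect of over 45% in size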
# An asterisk follows results filed as active; i = inactive; ? = inconclusive; . = no result given; ! = a repeat was not active; [ ] = another dose, or the depositor's remark. Unless noted, calls follow the shape of the dose curve; as a rule, active = well fitted curve in the direction sought with a large enough effect; inconclusive = small, poorly fitted or top-dose-only effect, or another doubt; inactive = no such curve, though single readings can be large; an effect the other way counts as inactive or inconclusive.
SMILES,KDM5B inhibitor,IP6K1 inh,SNCA viab count,SNCA expr inhib
C1=C(c2cc(-c3cccc4[nH]ccc34)cn3cncc23)CCOC1,25µM*,-9,-10%[87.6 µM],-27%[87.6 µM]
COc1ccc(-n2cc(CN3CCN(C)C(C)C3)c(-c3cccc(F)c3)n2)cc1 (centres undefined),25µM*,-3,-7%,12%
O=C(/C=C/c1cc(Br)ccc1F)OC1CCCCC1=O (centres undefined),i,.,.,.
Fc1ccc(Cc2nc3nccc(-c4ccsc4)n3n2)cc1,25µM*,-2,-2%,38%
COc1ccccc1CC(=O)NC1CCCC1,i,.,.,.
OC[C@@H]1CN(Cc2cccc3[nH]ccc23)C[C@H]1c1ccncc1,25µM*,-6,-2%,-28%
CN1CCOc2c(C(=O)NCc3cccnc3)cc(-c3ccccc3O)cc21,32µM*,-18,-16%[87.6 µM],-15%[87.6 µM]
C=CCNC(=O)NC(=O)COC(=O)/C=C/C=C/C,i,.,.,.
CCN1CCN(C(=O)c2cc(-c3ccc(C(F)(F)F)cc3)nc3c2cnn3C)CC1,.,-12,.,.
CCCCCCCCCCOC(=O)Nc1ccc(C)cc1,i,.,.,.
COc1ncccc1-c1ccnc(-c2nnc(C)n2-c2ccccc2)c1,32µM*,5,4%[87.6 µM],36%[87.6 µM]
COc1cccc(-c2cc3c(=O)n(CCNC(=O)c4ccccc4)ccn3n2)c1,i,-3,-6%,47%
NC(=O)c1noc2c1CN(c1cc(-c3ccccc3)nc3ccnn13)CC2,25µM*,38,-16%,8%
COc1cccc(-c2ccnc3c(-c4ccccc4)c(C)nn23)c1,i,4,-10%,55%
COc1ccc(-c2ccccc2C(=O)N2CCC(NC(=O)c3ccc(C(F)(F)F)cc3)CC2)nn1,.,-1,.,.
COc1ccc(-c2nc3cnccn3c2NCCC(=O)N2CCCCCC2)cc1,28µM*,4,?,0%
CC(NC(=O)COc1ccc(F)cc1)C(=O)N1CCN(c2ccccn2)CC1 (centres undefined),28µM*,12,-12%,?
O=C(NC1CCN(C(=O)c2ccc(-c3cncnc3)cc2)CC1)c1ccc(C(F)(F)F)cc1,.,-2,6%[12.5 µM],?
c1ccc(-c2nc3ncccc3[nH]2)nc1,32µM*!,0,12%[87.6 µM],83%[87.6 µM]
Cc1nn(CC(=O)N2CCCCC2C)c(C)c1S(=O)(=O)NC(C)(C)C (centres undefined),i,.,.,.
CC(C)Cc1nc2nccc(-c3ccc(F)cc3)n2n1,?,3,8%,0%
Cc1cn2nc(C(=O)N3CCN(c4cccc(Cl)c4)CC3)cc2c(N2CCCC2)n1,35µM*,6,-6%,-17%
O=C(Cc1c[nH]c2ncc(-c3cccc(OC(F)(F)F)c3)cc12)NCc1cccnc1,28µM*,-13,-16%[87.6 µM],-11%[87.6 µM]
Cc1nn(-c2ccccc2[N+](=O)[O-])c(C)c1[C@@H]1C=C[C@@H](NCc2ccc(C(C)C)cc2)C1,?,-12,20µM*,1%[87.6 µM]
COc1nccnc1NC1CCN(C(=O)NC2CCCCC2)CC1,32µM*,-1,-7%,18%
SMILES,KDM5B inhibitor,IP6K1 inh,SNCA viab count,SNCA expr inhib
CC(=O)NC1(C)CCCN(Cc2cc(-c3cccc(N(C)C)c3)cs2)C1 (centres undefined),?,9,-13%[87.6 µM],40%[87.6 µM]
CC1CC(C#N)NC(=S)N1 (centres undefined),i,.,.,.
CN(C)C(=O)N1CCC2(CC1)CC(c1cccc(C(F)(F)F)c1)=NO2,.,21,.,.
COc1cc(-c2ccnc3nc(CCc4ccccc4)nn23)cc(OC)c1OC,14µM*,13,2%,7%
Cc1cccn2c(CNC(=O)CCc3cc4n(n3)CCCNC4)cnc12,25µM*,-7,-8%,24%
O=C(Nc1nn(Cc2ccccc2)c2cccc(N3CCOCC3)c12)C1CCC1,25µM*,-4,0%,-23%
COc1ccc(-c2nonc2NC(=O)c2ccc(OCC(C)C)cc2)cc1OC,i,.,.,.
c1ccc2cc(CNCCN3CCCC3)ccc2c1,i,.,.,.
Cc1cccc(-c2cnc3n[nH]c(-c4ccccc4)c3n2)c1,35µM*,4,?,?
COC(=O)c1sc(NC(=O)[C@@H](NC(=O)c2ccccc2F)C(C)C)nc1C,i,.,.,.
CCc1ccc(CNC(=O)c2cc3c(N4CCSCC4)nc(C)cn3n2)cc1,32µM*,6,1%,-24%
Cc1cnc(N2CC3CCC(C2)N3CC(F)(F)F)s1,56µM*,-8,-5%,-9%
CCc1noc(-c2ccn3c(CNC(=O)c4cccc(OC)c4)nnc3c2)n1,28µM*,20,3%,-10%
Cc1cn2nc(-c3nc(C4CCCN(C(=O)c5ccccc5F)C4)no3)cc2c(=O)[nH]1 (centres undefined),28µM*,12,4%,28%
CCCCOc1ccc(S(=O)(=O)n2nc(C)c(S(=O)(=O)N3CCCCCC3)c2C)cc1,?,-6,15%,-3%
O=Cc1ccc(-c2ccc(O)cc2)cc1,14µM*,-10,-9%[87.6 µM],-6%[87.6 µM]
COc1ccc(-c2cc(N3CCC(NC(=O)c4ccc5cc[nH]c5c4)CC3)n[nH]2)cc1,28µM*,24,-13%,-26%
COc1cc(C(=O)Nc2c(NCc3ccccc3)c3ccccc3oc2=O)ccc1OC(C)=O,i,.,.,.
CCOc1ccccc1CNC(=O)c1cc2n(n1)CC(c1ccc3c(c1)OCO3)OC2 (centres undefined),32µM*,-15,8%,?
COc1cccc([S+](=O)([O-])N2CCn3c(nn(-c4ccc(F)cc4F)c3=O)C2)c1,25µM*,0,6%,4%
CC(=O)Nc1ccc(-c2c(C3CC3)nn(-c3cccc(C)c3)c2OC(C)=O)cc1,?,21,?,-14%
COc1ccc2[nH]c3c(c2c1)CCN(C)C31CCN(C(=O)c2cc(C)[nH]n2)CC1,?,-4,-4%[12.5 µM],63%
CCOc1ccc(NC(=O)Cc2cc(Cl)c3c(c2)OCCCO3)cc1S(=O)(=O)N(C)C,i,.,.,.
O=C(N1CCCCC1)N1CCN(C2CCNCC2)C(=O)C1,89µM*,11,-4%,-1%
Cc1ccc(F)cc1S(=O)(=O)NC1CCN(c2ccc(=O)n(CC3CC3)n2)CC1,28µM*,0,-12%,?
SMILES,KDM5B inhibitor,IP6K1 inh,SNCA viab count,SNCA expr inhib
O=C(N[C@H]1[C@H](O)[C@H](O)C[C@@H]1c1ccc(N2CCOCC2)nc1)c1nc2ccccc2s1,i,8,-14%,60%
CCNc1cc(N2CCC(CCC(=O)N3CCCN(c4ncccn4)CC3)CC2)ncn1,?,-4,2%,-20%
CN(C)c1ccc(-c2nnc([C@H]3CCN(Cc4ccccn4)C3)o2)cc1,35µM*,20,7%[87.6 µM],90%[87.6 µM]
O=C(Nc1ccccc1)c1nc2c(o1)CCN(Cc1ccc(F)c(Cl)c1)CC2,28µM*,-12,-29%[87.6 µM],76%[87.6 µM]
O=C(NCc1nnc2ccc(-c3ccccc3)nn12)c1ccncc1,28µM*,-5,4%,?
CCOC(=O)[C@H]1C[C@]2(CCCCN(CCO)C2=O)N(C(=O)CC2CCCC2)[C@H]1c1ccco1,.,-9,.,.
